In PubChem BioAssay AID432 (Sanford-Burnham Center for Chemical Genomics, 2006):
In all, about 64,000 compounds went through this assay and about 15 (0.02%) were called active. How the calls were made is not given here. Only a sample is shown. Measured potencies and affinities stand elsewhere.

Target: Bcl-2-related protein A1 (Mus musculus) (UniProt Q07440)
Assay: Bfl-1 inhibitors, primary screen, biochemical, fluorescence polarization, FITC-Bid, mouse (AID 432)
Conditions: FITC-Bid BH3 peptide fluorescence polarization displacement; at 20 µM; active compounds read high

Chain of Bcl-2-related protein A1 (Mus musculus) (Q07440 whole entry, looked up): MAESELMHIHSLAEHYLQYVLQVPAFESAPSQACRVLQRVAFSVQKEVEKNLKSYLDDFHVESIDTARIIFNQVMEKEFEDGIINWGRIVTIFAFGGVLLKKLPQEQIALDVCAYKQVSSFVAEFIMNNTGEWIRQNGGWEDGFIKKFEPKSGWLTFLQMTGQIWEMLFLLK

displacement, inactive:
CCCN(c1ccc(C(C)C)cc1)S(=O)(=O)c1c(C)noc1C -2%
COC(=O)Nc1ccc2c(c1)ncn2C1CCCCC1 -3.2%
Brc1ccccc1-c1nnc(CSc2nncn2-c2ccccc2)o1 -1.8%
CCCCC(CC)CNC(=O)c1ccc2c(c1)OCO2 (configuration not stated) 0.7%
CC1CC(C)CN(Cc2nc3c(c(=O)n(C)c(=O)n3C)n2CCN2CCOCC2)C1 (configuration not stated) 29.2%
Cc1ccc(S(=O)(=O)N(C)CCCC(=O)n2nc(C)cc2C)cc1 7%
COc1ccc(C2CCN(Cc3cccnc3)CC2O)cc1 (configuration not stated) -8.7%
CCOC(=O)N1CCC(NC(=O)CN2C(=O)CSc3ncccc32)CC1 3.4%
Cc1ccc(S(=O)(=O)c2cc3c(=O)n4ccccc4nc3n(CC3CCCO3)c2=N)cc1C (configuration not stated) -14.7%
Cc1cc(NCc2ccc(F)cc2Cl)n2nnnc2n1 -1.6%
Cc1c(N(C)C(=O)C23CC4CC(CC(C4)C2)C3)c(=O)n(-c2ccccc2)n1C -6%
CC1(C)NC(=O)N(c2ccccc2Cl)C1(C)NO (configuration not stated) -2.3%
CCOC(=O)N1CCC(c2cc(=O)n3[nH]c(-c4ccccc4)cc3n2)CC1 5.1%
CCOC(=O)c1ccc(NC(=O)CC2C(=O)N(c3cccc(OC)c3)C(=O)N2CCOC)cc1 (configuration not stated) -1.5%
O=C(c1cc2c(s1)CCCCC2)N1CCN(c2ncccn2)CC1 8.4%
O=C(CN1CCN(c2ccc(F)cc2)CC1)N1CCOCC1 -2.4%
COc1nc(N(C)C)nc(N(OC)S(=O)(=O)c2ccccc2Cl)n1 3.7%
CCC(C)c1c(O)nc(SCC(=O)c2ccccc2)[nH]c1=O (configuration not stated) -7.8%
Cc1ccc(S(=O)(=O)NC(=O)COc2ccccc2C(N)=O)cc1 -4.3%
COc1ccccc1-c1nc(C#N)c(N2CCN(C(c3ccccc3)c3ccccc3)CC2)o1 -2.4%
CC(C)OCCCNC(=O)c1sc(=S)n(C)c1N 10.9%
CCOC(=O)C1CCN(CC(=O)Nc2c(C(=O)OC)[nH]c3ccccc23)CC1 -7%
CCOc1cc2c(cc1OCC)C(C(=O)O)C(c1cc(Br)c(O)c(OC)c1)N(C)C2=O (configuration not stated) 6.3%
CCSCCNC(=O)c1cc(-n2cnnc2)ccc1Cl 3%
CCOC(=O)c1oc2cccc(O)c2c1CN(Cc1ccccc1)C(C)=O 1.2%
O=C(CCC(=O)N(CC(=O)NC1CCCCC1)Cc1ccco1)Nc1nccs1 -3.5%
CSc1nc(-c2ccccc2O)nc(-c2ccccc2O)n1 4.5%
NC(=O)CSc1nnc(-c2ccc(S(=O)(=O)N3CCCC3)cc2)n1Cc1ccco1 -5.3%
CC1CCN(CCCNC(=O)c2cc3sccc3n2C)CC1 1.5%
CCN1CCN(CC(=O)Nc2c(C(=O)OC)[nH]c3cccc(Cl)c23)CC1 -4.1%
O=C(O)c1ccc(NS(=O)(=O)c2ccc(Cl)cc2)cc1 -8.2%
CCn1c(SCC(=O)OC)nc2sc3c(c2c1=O)CCC3 2.2%
CCn1c(SC(C)C(=O)O)nc2sc3c(c2c1=O)CCC3 (configuration not stated) 22.5%
Cn1c(=O)c2ncn(CC(=O)NCCC3=CCCCC3)c2n(C)c1=O -18.3%
COCCCNC(=O)Cn1cc2c(n1)CCCCC2 5%
O=C(c1cccc(S(=O)(=O)N2CCCCC2)c1)N1CCOCC1 -1.1%
CS(=O)(=O)c1nc(-c2ccccc2)cc(C(F)(F)F)n1 37.1%
COc1ccc(-c2cc(C(F)(F)F)nc(NC3CCCC3)n2)cc1OC -2.6%
CCOC(=O)Nc1c(O)ccc2oc(C)c(-c3ccccc3)c12 1.9%
Cc1ccc(C)c(-n2nnnc2SCC(=O)NCCC2=CCCCC2)c1 8.5%
CCc1ccccc1NC1=NCC(=O)N1C1CCCCC1 0.4%
Cc1ccc(CN2C(=O)CCC2C(=O)NC2CCCC2)cc1 (configuration not stated) -12%
Cc1cc(NC(=O)Nc2cccc3ccccc23)no1 -1.4%
Cc1cc(O)ccc1Nc1nc2ccccc2nc1Nc1ccc(O)cc1C -1.4%
CN1CCN(C2=C(Cl)C(=O)N(c3cccc(Cl)c3)C2=O)CC1 32.3%
CN1CCN(C2=C(Cl)C(=O)N(c3ccc(Cl)cc3)C2=O)CC1 49.4%
CCSc1nnc(NC(=O)C(C)(C(F)(F)F)C(F)(F)F)s1 -5.7%
CCSc1nnc(NC(=O)C(C)C)s1 0.1%
Cc1ccc(C2C(C#N)=C(N)SC(N)=C2C#N)c(C)c1 -31.9%
NS(=O)(=O)c1ccc(-n2nncc2C23CC4CC(CC(C4)C2)C3)cc1 -2.1%
COC(=O)C1=C(N)Oc2cc(C)n(CC3CCCO3)c(=O)c2C1c1ccc(Cl)cc1 (configuration not stated) -2.1%
c1cn(-c2ncnc3sc4c(c23)CCCC4)cn1 -0.8%
O=C(NCc1ccccc1)c1c[nH]c2ccc(S(=O)(=O)Nc3ccc4c(c3)OCCO4)cc2c1=O -3.6%
O=C(Nn1c(C2CCC2)nc2ccccc2c1=O)C1CCC1 -9%
Cn1c(=O)[nH]c(=O)c2c1nc(Br)n2Cc1ccccc1F -3.5%
CC(=O)c1ccc(OCC(O)CN2CCN(c3ccccn3)CC2)cc1 (configuration not stated) -0.7%
CC1=CC(C)(C)N2C(=O)C3(C(C#N)=C(N)Oc4cc(O)ccc43)c3cccc1c32 (configuration not stated) -2.9%
O=C(Nc1ccc2c(c1)OCO2)c1cnn2c(C(F)(F)F)cc(-c3ccco3)nc12 1%
COc1ccc(NC(=O)c2cnn3c(C(F)(F)F)cc(-c4ccco4)nc23)cc1OC 12%
COc1ccccc1N1CCN(C(=O)C(C)N(c2ccc(C)c(C)c2)S(C)(=O)=O)CC1 (configuration not stated) -2%
COCCNC(=O)Cn1nc(C(F)(F)F)c(Br)c1C -0.1%
CC1CCC(NC(=O)CN2CCCN(Cc3ccc(F)cc3Cl)C2=O)CC1 (configuration not stated) -0.5%
